Assay results as given in the supplement of paper PMC5919970.
Over roughly 2,000 compounds, “fractional viability relative to vehicle” has its median near 0.92; the lowest 2% begin near 0.11. Shown is part of a subset that was picked to be rich in the lowest values.

System: TYKNU
Assay: fractional viability relative to vehicle; TYKNU is a high-grade serous ovarian cancer line; higher = less growth inhibition
Conditions: 72 h, genotype: OPA1 knockout (sgOPA1 #2)
Procedure, shortened: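 Drug treatment lasted 72 h, with cells grown at 37 °C in 5% CO2 in RPMI 1640 supplemented with 10% FBS. Beforehand, TYKNU control cells or their lentiCRISPRv2 knockout derivatives had been seeded at 500 cells per well into drug-stamped 384-well plates carrying a ~2100-compound library at 2 or 10 μM, in duplicate. Viability came from Cell Titer Glo luminescence, with averaged duplicate treatment wells normalised to duplicate control wells in the same plate position.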

Row | SMILES | fractional viability (2uM) | fractional viability (10uM)
1 | Cc1nc(-c2cccnc2)sc1C(=O)Nc1ccccc1-c1cn2c(CN3CCOCC3)csc2n1 | 0.748 | 0.855
2 | CC1(C)CC(=O)c2c(C(F)(F)F)nn(-c3ccc(C(N)=O)c(N[C@H]4CC[C@H](O)CC4)c3)c2C1 | 0.668 | 0.574
3 | CC[C@H](CO)Nc1nc(NCc2ccccc2)c2ncn(C(C)C)c2n1 [Roscovitine (Seliciclib,CYC202)] | 1.14 | 0.913
4 | CNCc1ccc(C)c(NC(=O)c2ccc(Nc3nc(-c4ccccc4)c4ccccc4n3)cc2)c1 | 1.13 | 0.134
5 | N#C/C(=C\c1ccc(O)c(O)c1)C(=O)NCc1ccccc1 [AG-490 (Tyrphostin B42)] | 1.03 | 1.08
6 | CC(=O)c1cc2c(o1)C(=O)c1ccccc1C2=O [Napabucasin] | 0.0542 | 0.0318
7 | CC[C@H]1OC(=O)[C@H](C)[C@@H](O[C@H]2C[C@@](C)(OC)[C@@H](O)[C@H](C)O2)[C@H](C)[C@@H](O[C@@H]2O[C@H](C)C[C@H](N(C)C)[C@H]2O)[C@](C)(O)C[C@@H](C)C(=O)[C@H](C)[C@H]2OC(=O)O[C@@]21C [Erythromycin Cyclocarbonate] | 0.834 | 0.883
8 | CCOC(=O)c1[nH]c2cc(Cl)ccc2c1C(C(=O)NC(C)(C)C)N(C=O)Cc1ccc(Cl)cc1 (stereo not given) | 0.864 | 0.464
9 | NC(=O)c1cnc2[nH]ccc2c1N[C@@H]1[C@@H]2CC3C[C@H]1C[C@@](O)(C3)C2 | 0.989 | 1
10 | CC1(C)S[C@@H]2[C@H](NC(=O)[C@H](NC(=O)N3CCN(S(C)(=O)=O)C3=O)c3ccccc3)C(=O)N2[C@H]1C(=O)O [Mezlocillin Sodium] | 0.892 | 0.979
11 | Cc1c[nH]c(/C=C2\C(=O)Nc3ccccc32)c1CCC(=O)O | 0.793 | 0.846
12 | NC(=O)c1ccc(N(C(N)=O)c2c(F)cccc2F)nc1-c1ccc(F)cc1F | 1.19 | 1.05
13 | C[C@H](Nc1ncnc2[nH]cnc12)c1cc2ccc(F)cc2nc1-c1ccccn1 | 0.879 | 0.836
14 | CN(C)CCOc1ccc(-c2nc(-c3ccncc3)c(-c3ccc4c(c3)CC/C4=N\O)[nH]2)cc1 | 0.833 | 0.0595
15 | CN1CCN(C(=O)c2cc3cc(Cl)ccc3[nH]2)CC1 | 1.08 | 1.08
16 | Clc1ccc(NN=C(c2ccccc2)c2ccccn2)nc1 | 0.229 | 0.0582
17 | COc1ccc(-c2ccc3ncc4c(c3c2)n(-c2ccc(N3CCNCC3)c(C(F)(F)F)c2)c(=O)n4C)cn1 | 0.111 | 0.0546
18 | C=C1C(=O)O[C@H]2[C@H]1CC/C(C)=C/CC[C@@]1(C)O[C@@H]21 [(-)-Parthenolide] | 0.557 | 0.0743

Row | SMILES | fractional viability (2uM) | fractional viability (10uM)
19 | O=C(O)c1ccccc1C(=O)Nc1ccc(-c2ccccc2)cc1 [Kartogenin] | 0.838 | 0.747
20 | Cn1nnc(-c2ccc3c(c2)[nH]c2nc(Cc4ccccc4)nc(NC4CCC(N)CC4)c23)n1 (stereo not given) | 1.01 | 0.765
21 | CCCS(=O)(=O)Nc1ccc(F)c(C(=O)c2c[nH]c3ncc(-c4ccc(Cl)cc4)cc23)c1F [Vemurafenib (PLX4032, RG7204)] | 1.13 | 1
22 | Cc1nn(-c2ccccc2)c(C)c1C=NN1CCN(Cc2ccccc2)CC1 | 0.946 | 0.905
23 | Cn1ncnc1[C@H]1c2n[nH]c(=O)c3cc(F)cc(c23)N[C@@H]1c1ccc(F)cc1 | 0.905 | 0.986
24 | CCn1c(=O)c(-c2ccc(-c3cncs3)cc2Cl)cc2cnc(Nc3ccc(N4CCN(C)CC4)cc3)nc21 | 0.914 | 0.64
25 | CC(C)C[C@@H]1NC(=O)[C@@H](C(C)C)NC(=O)[C@@H]2CCCN2C(=O)[C@@H](CC(=O)O)NC(=O)[C@@H](Cc2c[nH]c3ccccc23)NC1=O | 0.722 | 0.866
26 | C=C1C(=O)O[C@@H]2/C=C(\C)CC/C=C(\C)CC[C@@H]12 [Costunolide] | 1.15 | 0.522
27 | Cc1cccc(-c2[nH]c(C(C)(C)C)nc2-c2ccc3c(c2)OCO3)n1 | 1.2 | 0.682
28 | CN(C)Cc1cccc(N=C(c2ccccc2)c2c(O)[nH]c3cc(C(=O)N(C)C)ccc23)c1 | 1.13 | 0.78
29 | Cc1cccc(-c2[nH]c(C(C)(C)C)nc2-c2ccc3nccnc3c2)n1 | 1.28 | 1.26
30 | Nc1nc(Nc2ccc3c(c2)CCC(N2CCCC2)CC3)nn1-c1cc2c(nn1)-c1ccccc1CCC2 (stereo not given) | 0.566 | 0.0864
31 | O=C(O)CCNC(=O)c1ccccc1 [Betamipron] | 1.14 | 0.982
32 | O=C1c2ccccc2C(=O)c2c1ccc(O)c2O [Alizarin] | 1.19 | 0.838
33 | CC(C)(C)C(=O)Nc1ccc2c(c1)C(=O)C(=O)c1ccccc1-2 | 0.181 | 0.0604
34 | O=C(c1cc(Cc2n[nH]c(=O)c3ccccc23)ccc1F)N1CCN(C(=O)C2CC2)CC1 | 1.03 | 0.936
35 | NC[C@@](O)(c1ccc(Cl)cc1)c1ccc(-c2cn[nH]c2)cc1 | 0.858 | 0.87
